# Measured values from the antibiotic and cytotoxicity screens of Wong et al. (2023).
# The campaign covered roughly 39,000 compounds. About 1,500 (3.8%) were called active. For the sample, actives were picked, then their nearest neighbours and some compounds at random.
# Test system: HSkMC (human skeletal muscle cells)
# Assay: cytotoxicity call (relative viability < 0.9)
# Conditions: 10 µM
row,SMILES,cytotoxicity call
1,Cc1noc(C)c1NC(=O)Nc1ccc2c(c1)C(=O)N([C@@H](C)CO)C[C@@H](C)[C@@H](CN(C)C(=O)NC(C)C)O2,inactive
2,C[C@@H]1CN([C@H](C)CO)C(=O)c2cc(NC(=O)Nc3ccc(C(F)(F)F)cc3)ccc2O[C@@H](C)CCCCO[C@@H]1CN(C)S(=O)(=O)c1cn(C)cn1,inactive
3,Cc1noc(C)c1NC(=O)Nc1ccc2c(c1)C(=O)N([C@H](C)CO)C[C@@H](C)[C@H](CN(C)C(=O)Nc1cccc3ccccc13)OCCCC[C@@H](C)O2,inactive
4,C[C@@H]1CN([C@H](C)CO)C(=O)CCCn2nncc2CO[C@@H]1CN(C)Cc1cccc2c1OCCCO2,inactive
5,COC(=O)[C@@]12CCC(C)(C)C[C@@H]1[C@@H]1C(=O)C=C3[C@]4(C)C=C(C#N)C(=O)C(C)(C)[C@H]4CC[C@]3(C)[C@@]1(C)CC2,active
6,COc1ccc(S(=O)(=O)Nc2ccc3c(c2)C(=O)N([C@H](C)CO)C[C@H](C)[C@H](CN(C)Cc2ccc(C(F)(F)F)cc2)OCCCC[C@H](C)O3)cc1,active
7,COc1ccc(NC(=O)Nc2ccc3c(c2)C(=O)N([C@@H](C)CO)C[C@@H](C)[C@@H](CN(C)CC2CCCCC2)OCCCC[C@@H](C)O3)cc1,inactive
8,C[C@@H]1CN([C@@H](C)CO)C(=O)Cc2cc(NC(=O)C3CCCCC3)ccc2O[C@H]1CN(C)Cc1ccc(Oc2ccccc2)cc1,inactive
9,COc1cccc(NC(=O)N[C@@H]2C=C[C@@H](CC(=O)N3CCN(C)CC3)O[C@H]2CO)c1,inactive
10,C[C@@H]1CN([C@@H](C)CO)C(=O)c2cc(NC(=O)Nc3cccc4ccccc34)ccc2O[C@@H](C)CCCCO[C@H]1CN(C)C(=O)Nc1cccc2ccccc12,inactive
11,CC(C)(C)[S@](=O)N1Cc2cc(C(=O)NCc3ccncc3)nc(-c3cccc(-c4cccc(C#N)c4)c3)c2[C@@H]1CCO,inactive
12,C[C@H]1CN([C@@H](C)CO)C(=O)c2cc(C#Cc3ccccc3)cnc2O[C@H]1CN(C)C(=O)CCN1CCCCC1,inactive
13,COc1cccc(C#Cc2ccc3c(c2)O[C@@H](CN(C)C(=O)c2ccccn2)[C@H](C)CN([C@H](C)CO)S3(=O)=O)c1,inactive
14,COc1ccc(NC(=O)Nc2ccc3c(c2)C(=O)N([C@H](C)CO)C[C@H](C)[C@H](CN(C)Cc2ccc(C(=O)Nc4ccccc4N)cc2)OCCCC[C@@H](C)O3)cc1,inactive
15,CO[C@H]1/C=C\O[C@@]2(C)Oc3c(C)c(O)c4c(c3C2=O)[C@]2(C=C(NC(=O)/C(C)=C\C=C/[C@@H](C)[C@@H](O)[C@@H](C)[C@@H](O)[C@@H](C)[C@@H](OC(C)=O)[C@@H]1C)C4=O)OCC(=O)O2,active
16,CC(C)NC(=O)N(C)C[C@@H]1OCCCC[C@H](C)Oc2ccc(NC(=O)Nc3ccc(C(F)(F)F)cc3)cc2C(=O)N([C@@H](C)CO)C[C@H]1C,inactive
17,CN1C(=O)c2cc(NC(=O)c3cnccn3)ccc2OC[C@@H]2O[C@H](CC(=O)N[C@H]3CCN(Cc4ccccc4)C3)CC[C@@H]21,inactive
18,C=CCNC(=O)[C@H]1[C@@H]2C(=O)O[C@@H](c3ccccc3)[C@@H](c3ccccc3)N2[C@@H](c2ccccc2OCCO)[C@]12C(=O)Nc1ccc(C#CC3=CCCCC3)cc12,active
19,COc1ccc(NC(=O)N(C)C[C@H]2Oc3c(NC(=O)C4CC4)cccc3C(=O)N([C@@H](C)CO)C[C@@H]2C)cc1,inactive

row,SMILES,cytotoxicity call
1,COCC#Cc1cnc2c(c1)C(=O)N([C@@H](C)CO)C[C@@H](C)[C@@H](CN(C)S(=O)(=O)c1cn(C)cn1)O2,inactive
2,COc1ccc(S(=O)(=O)N(C)C[C@@H]2OCCCC[C@H](C)Oc3ccc(NC(=O)CCC(F)(F)F)cc3C(=O)N([C@H](C)CO)C[C@H]2C)cc1,inactive
3,O=C(C[C@@H]1CC[C@@H](NC(=O)Cc2ccccn2)[C@H](CO)O1)NCCc1ccncc1,inactive
4,COc1ccc(CN(C)C[C@H]2Oc3ccc(NS(=O)(=O)c4cn(C)cn4)cc3CC(=O)N([C@H](C)CO)C[C@@H]2C)cc1,inactive
5,CC(C)NC(=O)Nc1cccc2c1O[C@@H](CN(C)Cc1ccc3c(c1)OCO3)[C@@H](C)CN([C@H](C)CO)C2=O,inactive
6,C[C@H]1CN([C@@H](C)CO)C(=O)c2cc(NC(=O)Nc3ccc(F)cc3)ccc2O[C@@H]1CN(C)Cc1ccc(Cl)c(Cl)c1,inactive
7,Cc1noc(C)c1S(=O)(=O)Nc1ccc2c(c1)C(=O)N([C@@H](C)CO)C[C@H](C)[C@@H](CN(C)C(=O)Nc1ccccc1)OCCCC[C@@H](C)O2,inactive
8,CS(=O)(=O)O.CSc1ccc2c(c1)C(N1CCN(C)CC1)Cc1ccccc1S2 (stereo unspecified),active
9,C[C@@H]1CN([C@H](C)CO)C(=O)c2cc(NS(=O)(=O)c3cn(C)cn3)ccc2O[C@@H]1CN(C)Cc1ccc(C(=O)Nc2ccccc2N)cc1,inactive
10,O=C(C[C@H]1CC[C@@H]2[C@H](COC[C@H](O)CN2C(=O)Nc2cccc(Cl)c2)O1)NCCCN1CCOCC1,inactive
11,C[C@H]1CCCCO[C@H](CN(C)CC2CCCCC2)[C@@H](C)CN([C@@H](C)CO)C(=O)c2cc(NC(=O)Nc3cccc4ccccc34)ccc2O1,active
12,N[C@@H]1CCCN(c2c(Br)cnc3[nH]cc(NC(=O)C4CC4)c23)C1,active
13,O=C([C@H]1[C@H](CO)[C@H]2Cn3c(cccc3=O)[C@H]2N1C(=O)C1CCCC1)N1CCOCC1,inactive
14,O=C(C[C@@H]1C=C[C@@H](NC(=O)CN2CCOCC2)[C@@H](CO)O1)NCc1cccc(F)c1,inactive
15,CC(C)NC(=O)Nc1ccc2c(c1)CC(=O)N([C@@H](C)CO)C[C@@H](C)[C@H](CN(C)C(=O)NC1CCCCC1)O2,inactive
16,O=C(C[C@@H]1CC[C@H]2[C@@H](COC[C@@H](O)CN2C(=O)Nc2cccc(F)c2)O1)NCCCN1CCOCC1,inactive
17,C[C@H]1CN([C@@H](C)CO)C(=O)c2cc(NC(=O)Nc3ccccc3)ccc2O[C@@H]1CN(C)Cc1ccc(Oc2ccccc2)cc1,inactive
18,C[C@@H]1CCCCO[C@H](CN(C)Cc2ccc(C(F)(F)F)cc2)[C@@H](C)CN([C@@H](C)CO)C(=O)c2cc(NC(=O)Nc3ccccc3)ccc2O1,inactive
19,Clc1ccc(C(Cn2ccnc2)OCc2c(Cl)cccc2Cl)c(Cl)c1.O=[N+]([O-])O (stereo unspecified),inactive

row,SMILES,cytotoxicity call
1,O=C(C[C@@H]1C[C@@H]2c3cc(NS(=O)(=O)c4ccc(F)cc4)ccc3O[C@@H]2[C@@H](CO)O1)N1CCOCC1,inactive
2,C[C@H]1CN([C@@H](C)CO)C(=O)c2cccc(NC(=O)Nc3ccc(C(F)(F)F)cc3)c2O[C@@H]1CN(C)Cc1ccccc1,active
3,CC(=O)OC1CCC2(C)C(CCC3C2CCC2(C)C3CC3OC4(CCC(C)CO4)C(C)C32)C1 (stereo unspecified),inactive
4,C[C@@H]1CCCCO[C@@H](CN(C)Cc2ccc(C(F)(F)F)cc2)[C@H](C)CN([C@H](C)CO)C(=O)c2cc(NC(=O)c3ccncc3)ccc2O1,inactive
5,COc1ccc(NC(=O)Nc2cccc3c2O[C@@H](CN(C)C(=O)Nc2cccc4ccccc24)[C@@H](C)CN([C@@H](C)CO)C3=O)cc1,inactive
6,C[C@H]1CN([C@@H](C)CO)C(=O)c2cc(NC(=O)Nc3ccc(F)cc3)ccc2O[C@H]1CN(C)CC1CCCCC1,inactive
7,C[C@@H]1CN([C@@H](C)CO)C(=O)Cc2cc(NC(=O)Nc3cccc4ccccc34)ccc2O[C@@H]1CN(C)Cc1ccncc1,inactive
8,C[C@@H]1CCCCO[C@H](CN(C)Cc2ccc(C(F)(F)F)cc2)[C@@H](C)CN([C@@H](C)CO)C(=O)c2cc(NC(=O)NC3CCCCC3)ccc2O1,inactive
9,CN1C(=O)c2cc(NC(=O)Nc3cccc(C#N)c3)ccc2OC[C@H]2O[C@@H](CC(=O)Nc3ccc4c(c3)CCC4)CC[C@@H]21,inactive
10,O=C1O[C@H](c2ccccc2)[C@H](c2ccccc2)N2[C@H]1[C@@H](C(=O)NC[C@@H](O)c1ccccc1)[C@]1(C(=O)Nc3ccc(C#CC4(O)CCCCCC4)cc31)[C@H]2c1ccccc1OCCO,inactive
11,O=C1CN(S(=O)(=O)Cc2ccccc2)C[C@@H]2[C@@H](c3ccc(C#Cc4cccc(F)c4)cc3)[C@@H](CO)N12,active
12,C[C@H]1CN([C@@H](C)CO)C(=O)c2cccc(NS(C)(=O)=O)c2O[C@H]1CN(C)S(=O)(=O)c1ccc(F)cc1,inactive
13,C[C@H](CO)N1C[C@H](C)[C@@H](CN(C)C(=O)Nc2cccc3ccccc23)Oc2ccc(NC(=O)Nc3ccccc3)cc2C1=O,inactive
14,C[C@H](O)C1=C[C@]2(CC[C@@H]3C(C(=O)O)=CO[C@@H](O[C@@H]4O[C@H](CO)[C@@H](O)[C@H](O)[C@H]4O)[C@@H]32)OC1=O,inactive
15,C[C@@H]1CN([C@H](C)CO)C(=O)Cc2cc(NC(=O)Nc3cccc4ccccc34)ccc2O[C@@H]1CN(C)Cc1ccncc1,inactive
16,C=CCC[C@H](Cc1ccc(F)cc1)C(=O)O[C@H](CNC(=O)[C@@H](CC=C)CC(=O)N[C@H](CO)Cc1ccccc1)c1ccccc1,active
17,O=C(NCCCN1CCOCC1)[C@H]1[C@H](CO)[C@H]2Cn3c(cccc3=O)[C@@H]1N2C(=O)C1CCCCC1,inactive
18,CS(=O)(=O)N1CC(=O)Nc2ccccc21,inactive
